Assay results as given in PubChem BioAssay AID1159580 (chemical genetic matrix, 2015).
Among all 5,500 compounds or so, about 2,000 (36%) were called active. Inconclusive results (about 18%) are left out. Rule as the data show it: active = normalized growth mostly below about 0.91 (no sharp cut-off); inconclusive = no clear call, values can overlap the other calls; inactive = mostly above about 0.92. Some of the results follow.

Assay: chemical genetic growth profiling, strain panel (AID 1159580);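 also: tested at 20 µM; growth read once vehicle control cultures reached saturation at 30 °C; 1 = growth at the plate median or of vehicle wells; lower values mean less growth of the strain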
Settings: S. cerevisiae deletion strains, growth OD
[1] = locus YCL061C, strain MRC1, active compounds read low
[2] = locus YHR030C, strain SLT2, active compounds read low
[3] = locus YJR075W, strain HOC1, active compounds read low

Measured: normalized growth

CCCC(CC(=O)O)(C(=O)O)c1ccccc1 (stereo not given)
inactive: locus YAL013W, strain DEP1, active compounds read low 1.01 | locus YBR229C, strain ROT2, active compounds read low 1 | [1] 1.01 | locus YDL101C, strain DUN1, active compounds read low 1.01 | locus YDR150W, strain NUM1, active compounds read low 1 | locus YEL061C, strain CIN8, active compounds read low 1.01 | locus YGR078C, strain PAC10, active compounds read low 1 | locus YGR229C, strain SMI1, active compounds read low 1.01 | [2] 1.12 | locus YHR087W, strain rtc3, active compounds read low 1 | locus YJR043C, strain POL32, active compounds read low 1.01 | [3] 1 | locus YLR039C, strain RIC1, active compounds read low 1.03 | locus YLR058C, strain SHM2 (second series), active compounds read low 1.01 | locus YLR085C, strain ARP6, active compounds read low 1.05 | locus YLR262C, strain YPT6, active compounds read low 1.02 | locus YML094W, strain GIM5, active compounds read low 1.02 | locus YMR219W, strain ESC1, active compounds read low 1.01 | locus YMR263W, strain SAP30, active compounds read low 1 | locus YNL153C, strain GIM3, active compounds read low 1 | locus YNL298W, strain CLA4 (second series), active compounds read low 1.03 | locus YNL322C, strain KRE1, active compounds read low 0.998 | locus YNR030W, strain Alg12, active compounds read low 1.01 | locus YPL055C, strain LGE1, active compounds read low 1.06 | locus YPL241C, strain CIN2, active compounds read low 1.02 | locus YPR135W, strain CTF4, active compounds read low 1.06

CCCCCCCCCCCCCCC(C(=O)O)C(O)(CC(=O)OC)C(=O)O (stereo not given)
active: locus YHR013C, strain ard1, active compounds read low 1.62 [resistant] | locus YJL129C, strain trk1, active compounds read low 0.869 | locus YMR058W, strain fet3, active compounds read low 0.9 | locus YOR270C, strain vph1, active compounds read low 1.45 [resistant]
inactive: locus YAL021C, strain ccr4, active compounds read low 1.04 | locus YAL026C, strain drs2, active compounds read low 0.997 | locus YAL030W, strain snc1, active compounds read low 1 | locus YBL061C, strain skt5, active compounds read low 0.97 | locus YBR009C, strain hhf1, active compounds read low 0.955 | locus YBR023C, strain chs3, active compounds read low 0.967 | locus YBR171W, strain sec66, active compounds read low 0.999 | locus YBR231C, strain swc5, active compounds read low 0.986 | locus YBR279W, strain paf1, active compounds read low 0.988 | locus YCL011C, strain gbp2, active compounds read low 1 | locus YCL016C, strain dcc1, active compounds read low 1.01 | [1] 0.986 | locus YCL069W, strain vba3, active compounds read low 1.02 | locus YCR088W, strain abp1, active compounds read low 1.02 | locus YDL005C, strain med2, active compounds read low 0.987 | locus YDL040C, strain nat1, active compounds read low 0.985 | locus YDR001C, strain nth1, active compounds read low 1.02 | locus YDR069C, strain doa4, active compounds read low 1.07 | locus YDR137W, strain rgp1, active compounds read low 0.999 | locus YDR159W, strain sac3, active compounds read low 0.996 | locus YDR195W, strain ref2 1.03 | locus YDR297W, strain sur2, active compounds read low 0.994 | locus YDR334W, strain swr1, active compounds read low 1.01 | locus YDR335W, strain msn5, active compounds read low 0.977 | locus YDR392W, strain spt3, active compounds read low 0.857 | locus YEL003W, strain gim4, active compounds read low 0.98 | locus YEL037C, strain rad23, active compounds read low 1 | locus YEL061C, strain CIN8 (second series), active compounds read low 1.01 | locus YER015W, strain faa2, active compounds read low 1 | locus YER016W, strain bim1, active compounds read low 1 | locus YER111C, strain swi4, active compounds read low 0.964 | locus YER155C, strain BEM2 (second series), active compounds read low 0.981 | locus YFR010W, strain ubp6, active compounds read low 1.08 | locus YGL167C, strain pmr1, active compounds read low 0.981 | locus YGL173C, strain kem1, active compounds read low 0.958 | locus YGL227W, strain vid30, active compounds read low 1 | locus YGL240W, strain doc1, active compounds read low 0.987 | locus YGL253W, strain hxk2, active compounds read low 0.966 | locus YHR027C, strain rpn1, active compounds read low 0.994 | [2] 0.973 | locus YHR079C, strain IRE1, active compounds read low 1 | locus YHR142W, strain chs7, active compounds read low 0.927 | locus YJL092W, strain hpr5, active compounds read low 1.01 | locus YJL095W, strain BCK1 (second series), active compounds read low 1 | locus YJL095W, strain BCK1, active compounds read low 0.952 | locus YJL115W, strain asf1, active compounds read low 0.976 | locus YJL154C, strain vps35, active compounds read low 1.01 | locus YJL164C, strain tpk1, active compounds read low 0.979 | locus YJL166W, strain qcr8, active compounds read low 0.976 | locus YJL187C, strain SWE1, active compounds read low 0.995 | locus YJR066W, strain TOR1, active compounds read low 0.898 | locus YKL160W, strain elf1, active compounds read low 0.99 | locus YKR026C, strain gcn3, active compounds read low 0.999 | locus YKR091W, strain srl3, active compounds read low 1.01 | locus YLL001W, strain dnm1, active compounds read low 0.992 | locus YLL026W, active compounds read low 0.997 | locus YLL041C, strain sdh2, active compounds read low 1.01 | locus YLR027C, strain aat2, active compounds read low 0.969 | locus YLR113W, strain HOG1, active compounds read low 1.02 | locus YLR221C, strain rsa3, active compounds read low 0.947 | locus YLR258W, strain gsy2, active compounds read low 1 | locus YLR262C, strain YPT6 (second series), active compounds read low 0.986 | locus YLR320W, strain mms22, active compounds read low 0.996 | locus YLR342W, strain FKS1, active compounds read low 1 | locus YLR357W, strain rsc2, active compounds read low 0.926 | locus YLR370C, strain arc18, active compounds read low 1.01 | locus YLR384C, strain iki3, active compounds read low 1 | locus YML120C, strain ndi1, active compounds read low 1.02 | locus YMR125W, strain sto1, active compounds read low 1.01 | locus YMR129W, active compounds read low 1.01 | locus YMR205C, strain PFK2, active compounds read low 1.04 | locus YMR231W, strain pep5, active compounds read low 0.941 | locus YNL071W, strain lat1, active compounds read low 1.02 | locus YNL183C, strain NPR1, active compounds read low 0.871 | locus YNL209W, strain ssb2, active compounds read low 1.01 | locus YNL248C, strain rpa49, active compounds read low 0.996 | locus YNL322C, strain KRE1 (second series), active compounds read low 1.02 | locus YNR049C, strain mso1, active compounds read low 0.999 | locus YOR001W, strain rrp6, active compounds read low 0.981 | locus YOR070C, strain gyp1, active compounds read low 0.985 | locus YOR080W, strain dia2, active compounds read low 0.994 | locus YOR083W, strain WHI5, active compounds read low 0.967 | locus YOR106W, strain vam3, active compounds read low 0.982 | locus YOR231W, strain MKK1, active compounds read low 1.02 | locus YOR265W, strain rbl2, active compounds read low 1 | locus YOR290C, strain snf2, active compounds read low 1.04 | locus YPL051W, strain arl3, active compounds read low 0.95 | locus YPL078C, strain atp4, active compounds read low 0.996 | locus YPL106C, strain sse1, active compounds read low 0.976 | locus YPL240C, strain hsp82, active compounds read low 1 | locus YPL256C, strain CLN2, active compounds read low 0.999

CCCCCC(O)CCCC(=O)O (stereo not given)
inactive: locus YAL040C, strain CLN3, active compounds read low 1.02 | locus YCL061C, strain MRC1 (second series), active compounds read low 1.01 | locus YDR363W, strain ESC2, active compounds read low 1.01 | locus YER002W, strain NOP16, active compounds read low 1.03 | [3] 1.02 | locus YNL175C, strain NOP13, active compounds read low 1.02 | locus YNL197C, strain WHI3, active compounds read low 1.05 | locus YNL224C, strain SQS1, active compounds read low 0.991 | locus YOR083W, strain WHI5 (second series), active compounds read low 1.06
